A short description of test [1]: antimalarial activity against Dd2 strain (AID 2302;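 active = growth inhibition above 50% at the single 2 µM test dose, taken to imply half-maximal potency below 2 µM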;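 note: 0% = DMSO untreated growth and 100% = chloroquine plus artemisinin killed control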). The conditions noted are these: P. falciparum Dd2 in RBCs, LDH growth readout, 72 h; at 2 µM; hits give high values.
Test [2] in a line: human hepatoma cell viability loss – ATP luminescence, cytotoxicity control for P. falciparum antimalarial project, primary screen (AID 2303;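 active = inhibition above 50%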;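 note: 0% = DMSO wells and 100% = digitonin-killed cells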). The conditions noted are these: HepG2 viability, 24-48 h, at 10 µM, hits give high values.
Test [3] deals with L-lactate dehydrogenase (Plasmodium falciparum (isolate CDC / Honduras)) (UniProt Q27743). The test is described as follows: PfLDH activity inhibition – cell lysate, 3D7 strain, counter-screen for P. falciparum growth inhibition project (AID 2304).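 Note: 0% = vehicle and 100% = reference inhibitor.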 The conditions noted are these: P. falciparum 3D7 crude extract, LDH APAD/NBT absorbance; at 2 µM; hits give high values. Background: Counterscreens check selectivity or assay interference.

Test [4] can be described thus: inhibition of 3D7 malaria parasite growth – strain 3D7 (AID 2306).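 Note: 0% = DMSO wells and 100% = chloroquine plus artemisinin control wells.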 The settings on record: P. falciparum 3D7 erythrocytic growth, LDH absorbance, 72 h; at 2 µM; hits give high values.
The target of test [5] is Calcium-dependent protein kinase 1 (Plasmodium falciparum (isolate 3D7)) (UniProt P62344). The test is described as follows: PfCDPK1 kinase inhibitors, biochemical, TCAMS library (AID 1159585; cut-off not given, nearly all actives have IC50 up to about 0.98 µM;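 note: inhibitors leave more ATP so luminescence rises with inhibition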). The settings on record: recombinant PfCDPK1, Kinase-Glo ATP depletion luminescence. (In Kinase-Glo more light means more ATP remaining.)
In test [6] the target is Plasmodium falciparum protein kinase 6 (PK6, PF3D7_1337100) (UniProt Q8IDW1). The test is described as follows: PfPK6 kinase inhibitors, biochemical, TCAMS library (AID 1159586). The conditions noted are these: recombinant PfPK6, Kinase-Glo ATP depletion luminescence.
For test [7], the target named is Protein kinase 7 (PK7), Plasmodium falciparum 3D7 (PF3D7_0213400) (UniProt Q7YTF7). The test is described as follows: inhibition of Plasmodium PK7 catalytic activity – biochemical, TCAMS antimalarial set, Kinase-Glo luminescence (AID 1159587). The settings on record: recombinant PfPK7, Kinase-Glo ATP depletion luminescence.
Test [8] deals with Calcium-dependent protein kinase 4 (Plasmodium falciparum (isolate 3D7)) (UniProt Q8IBS5). As to the kind of experiment: PfCDPK4 kinase inhibitors, biochemical, TCAMS library (AID 1159588; cut-off not given, nearly all actives have IC50 up to about 0.91 µM). The conditions noted are these: recombinant PfCDPK4, Kinase-Glo ATP depletion luminescence.

A number with no mark means an inactive call. For some of these results: Measured potencies and affinities stand elsewhere. Active and inactive are the calls of the source. Unless noted, the rule behind the calls is not given here.

Usually inhibition stands for the relative decrease from the control value, in per cent.

Sequence of Calcium-dependent protein kinase 1 (Plasmodium falciparum (isolate 3D7)) (P62344 whole entry, looked up): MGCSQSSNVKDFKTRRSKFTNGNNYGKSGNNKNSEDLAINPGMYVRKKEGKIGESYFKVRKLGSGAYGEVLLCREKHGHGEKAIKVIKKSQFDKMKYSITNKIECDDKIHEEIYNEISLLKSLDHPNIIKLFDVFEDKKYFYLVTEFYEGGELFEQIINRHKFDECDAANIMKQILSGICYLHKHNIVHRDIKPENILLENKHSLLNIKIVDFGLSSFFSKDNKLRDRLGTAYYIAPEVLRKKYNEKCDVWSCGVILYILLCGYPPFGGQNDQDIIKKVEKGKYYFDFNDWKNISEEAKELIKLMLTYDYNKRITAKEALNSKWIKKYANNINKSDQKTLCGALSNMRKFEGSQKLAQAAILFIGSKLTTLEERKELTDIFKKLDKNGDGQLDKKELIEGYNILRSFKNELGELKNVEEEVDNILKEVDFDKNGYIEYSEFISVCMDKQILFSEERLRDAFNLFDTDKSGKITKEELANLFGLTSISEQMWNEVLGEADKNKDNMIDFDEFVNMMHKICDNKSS
Sequence of L-lactate dehydrogenase (Plasmodium falciparum (isolate CDC / Honduras)) (Q27743 whole entry, looked up): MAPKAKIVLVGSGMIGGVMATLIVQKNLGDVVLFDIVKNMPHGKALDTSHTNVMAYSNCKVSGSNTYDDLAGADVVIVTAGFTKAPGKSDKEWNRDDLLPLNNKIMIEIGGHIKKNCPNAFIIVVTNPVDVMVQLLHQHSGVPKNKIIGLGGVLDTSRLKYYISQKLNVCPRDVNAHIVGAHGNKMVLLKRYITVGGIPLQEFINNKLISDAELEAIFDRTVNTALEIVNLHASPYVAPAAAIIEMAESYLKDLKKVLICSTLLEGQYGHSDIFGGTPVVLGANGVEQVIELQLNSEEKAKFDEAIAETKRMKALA
Sequence of Plasmodium falciparum protein kinase 6 (PK6, PF3D7_1337100) (Q8IDW1 1-305): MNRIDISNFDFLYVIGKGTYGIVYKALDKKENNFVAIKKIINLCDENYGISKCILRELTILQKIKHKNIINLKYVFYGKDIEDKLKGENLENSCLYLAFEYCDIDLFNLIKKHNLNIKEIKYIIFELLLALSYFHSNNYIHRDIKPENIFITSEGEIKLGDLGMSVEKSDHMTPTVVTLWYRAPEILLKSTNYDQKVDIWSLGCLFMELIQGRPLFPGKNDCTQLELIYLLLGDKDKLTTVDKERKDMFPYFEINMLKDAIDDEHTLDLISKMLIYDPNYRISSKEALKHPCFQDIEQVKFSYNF
Sequence of Protein kinase 7 (PK7), Plasmodium falciparum 3D7 (PF3D7_0213400) (Q7YTF7 1-343): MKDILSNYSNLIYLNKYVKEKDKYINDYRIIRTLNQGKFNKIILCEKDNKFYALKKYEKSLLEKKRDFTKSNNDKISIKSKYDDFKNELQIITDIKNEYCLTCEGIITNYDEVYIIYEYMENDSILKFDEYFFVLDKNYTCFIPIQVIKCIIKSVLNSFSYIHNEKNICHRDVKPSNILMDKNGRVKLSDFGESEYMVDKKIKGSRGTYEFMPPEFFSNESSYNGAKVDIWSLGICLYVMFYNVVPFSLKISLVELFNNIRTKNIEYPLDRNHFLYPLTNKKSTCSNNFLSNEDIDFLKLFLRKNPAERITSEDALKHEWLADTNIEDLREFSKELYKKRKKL
Sequence of Calcium-dependent protein kinase 4 (Plasmodium falciparum (isolate 3D7)) (Q8IBS5 whole entry, looked up): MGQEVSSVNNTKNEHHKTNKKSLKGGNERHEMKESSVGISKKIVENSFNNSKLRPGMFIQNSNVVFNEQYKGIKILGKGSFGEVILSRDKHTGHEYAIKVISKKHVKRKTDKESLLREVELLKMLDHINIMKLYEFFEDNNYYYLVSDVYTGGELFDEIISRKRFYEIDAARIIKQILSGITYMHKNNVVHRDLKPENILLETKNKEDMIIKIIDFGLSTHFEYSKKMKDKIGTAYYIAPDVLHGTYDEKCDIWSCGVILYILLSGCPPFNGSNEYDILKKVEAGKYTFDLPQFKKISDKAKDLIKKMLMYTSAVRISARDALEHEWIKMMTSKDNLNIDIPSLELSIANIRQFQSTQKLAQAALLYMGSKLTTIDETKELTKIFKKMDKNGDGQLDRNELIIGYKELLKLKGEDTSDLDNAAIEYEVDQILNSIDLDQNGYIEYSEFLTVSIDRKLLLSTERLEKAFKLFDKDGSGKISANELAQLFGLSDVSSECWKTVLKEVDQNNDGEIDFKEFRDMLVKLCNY

On to `CCOC(=O)NCC(=O)Nc1cccc(-c2cccc(-c3nc4ccc(C(F)(F)F)cc4[nH]3)c2)c1`, for which the growth inhibition in test [1] is 34%; in test [4] it was 91% (active). The values for the inhibition in test [2] and in test [3] were 59% (active) and -2%, respectively. Besides, the outcome in test [5], in test [6], in test [7] and in test [8] was inactive.
Regarding `CCOP(=O)(OCC)c1ccc(OC)c(-c2ccc[nH]2)c1`, the growth inhibition in test [1] was 10%; in test [4] it was 95% (active). The inhibition was -13% in test [2] and -2% in test [3]. The outcome in test [5], in test [6], in test [7] and in test [8] was inactive.
Take `COc1ccc2nccc([C@@H](O)CN3CCC(NCc4cc5cccc(OCc6ccccc6)c5[nH]4)CC3)c2c1`: the figures for the growth inhibition in test [1] and in test [4] were 40% and 101% (active), respectively. Further, the inhibition in test [2] was 13%; in test [3] it was 1%. Also, the result in test [5], in test [6], in test [7] and in test [8] was inactive.
Regarding `Cc1cc(NC(=O)c2ccsc2)ccc1OC1CCN(Cc2ccc(F)cc2)CC1`, the figures for the growth inhibition in test [1] and in test [4] were 47% and 83% (active), respectively. Also, the figures for the inhibition in test [2] and in test [3] were 9% and -2%, respectively. Also, the result in test [5], in test [6], in test [7] and in test [8] was inactive.
For the compound `CC(C)(C)OC(=O)NCc1ccc(Nc2nnc(-c3cccc(C(=O)NCc4cc(C(F)(F)F)cc(C(F)(F)F)c4)c3)o2)cc1`, the growth inhibition in test [1] was 13%; in test [4], 90% (active). The inhibition in test [2] is 4%; in test [3], 0%. Also, the outcome in test [5], in test [6], in test [7] and in test [8] was inactive.
`COc1cccc(C(=O)NC(C=Cc2ccccc2)c2cc(Cl)c3cccnc3c2O)c1` (stereo not given): the growth inhibition in test [1] is 58% (active); in test [4] it was 95% (active). In addition, the inhibition is 27% in test [2] and -1% in test [3]. Further, the outcome in test [5], in test [6], in test [7] and in test [8] was inactive.
For `CC(=O)N(C)C1CCN(Cc2ccc(-c3cccc(-c4nc5ccc(F)cc5[nH]4)c3)cc2)C1` (stereo not given), the growth inhibition was 79% (active) in test [1] and 100% (active) in test [4]. In addition, the inhibition in test [2] is 28%; in test [3], 6%. Further, the result in test [5], in test [6], in test [7] and in test [8] was inactive.
For the compound `CCCc1cc(Cc2cnc(N)nc2N)cc(CCC)c1OCCCCC(=O)OC`, the growth inhibition in test [1] was -5%; in test [4], 94% (active). The results for the inhibition in test [2] and in test [3] were -7% and -5%, respectively. Besides, the outcome in test [5], in test [6], in test [7] and in test [8] was inactive.
As to `Cc1cccc(Nc2nc3nonc3nc2Nc2cccc(Cl)c2Cl)c1C`, the growth inhibition is 95% (active) in test [1] and 91% (active) in test [4]. In addition, the inhibition in test [2] was 88% (active); in test [3], 2%. Further, the result in test [5], in test [6], in test [7] and in test [8] was inactive.
On to `OC1(c2ccc(Br)cc2)CCN(C2CCN(Cc3ccccc3)CC2)CC1`, for which the growth inhibition in test [1] was 18%; in test [4], 100% (active). Moreover, the inhibition in test [2] and in test [3] was 8% throughout. The outcome in test [5], in test [6], in test [7] and in test [8] was inactive.
With `CCCC(=O)Nc1ccc(OCCCCN(CC(C)(C)C)c2ccc(C#N)c(C(F)(F)F)c2)cc1`, the growth inhibition in test [1] was 69% (active); in test [4] it was 83% (active). Also, the inhibition in test [2] is 9%; in test [3], -1%. The outcome in test [5], in test [6], in test [7] and in test [8] was inactive.
Turning to `O=C(/C=C/c1ccc(C(F)(F)F)cc1)N1CCc2cc3nccc(N4CCN5CCC[C@H]5C4)c3cc21`, the growth inhibition in test [1] was 21%; in test [4] it was 86% (active). Also, the inhibition in test [2] was -7%; in test [3], -1%. Also, the result in test [5], in test [6], in test [7] and in test [8] was inactive.
Regarding `Cc1nn(-c2ccccc2)c2c1C(c1ccc(C(C)C)cc1)N1C(=N2)N(Cc2ccccc2)c2ccccc21` (stereo not given), the growth inhibition in test [1] is 37%; in test [4], 95% (active). The inhibition in test [2] was 7%; in test [3], -7%. Besides, the outcome in test [5], in test [6], in test [7] and in test [8] was inactive.
Consider `CC1CCCC(Nc2noc(-c3sccc3Br)n2)C1` (stereo not given), for which the figures for the growth inhibition in test [1] and in test [4] were 99% (active) and 102% (active), respectively. Besides, the inhibition in test [2] is 7%; in test [3], 0%. The result in test [5], in test [6], in test [7] and in test [8] was inactive.
With `CCN(CC)CCN(CCCc1ccc(-c2ccc(C(F)(F)F)cc2)cc1)C(=O)Cn1c(CCc2cccc(F)c2F)nc(=O)c2ccccc21`, the growth inhibition in test [1] is 49%; in test [4], 101% (active). In addition, the values for the inhibition in test [2] and in test [3] were 37% and 3%, respectively. Further, the result in test [5], in test [6], in test [7] and in test [8] was inactive.
In the case of `O=[N+]([O-])c1ccccc1C=NNc1ccnc2ccccc12`, the figures for the growth inhibition in test [1] and in test [4] were 98% (active) and 101% (active), respectively. Also, the inhibition in test [2] is 3%; in test [3], 2%. The outcome in test [5], in test [6], in test [7] and in test [8] was inactive.
Take `CC(C)CC(=O)N1CCNC[C@@H]1C(=O)NCCSCc1c(F)cccc1Cl`: the growth inhibition in test [1] is 3%; in test [4], 86% (active). For the same compound, the inhibition in test [2] is 1%; in test [3], 0%. Further, the outcome in test [5], in test [6], in test [7] and in test [8] was inactive.
For `COc1ccc(N(C)Cc2cnc3nc(N)nc(N)c3n2)cc1`, the growth inhibition in test [1] was -1%; in test [4] it was 98% (active). In addition, the values for the inhibition in test [2] and in test [3] were 15% and 1%, respectively. In addition, the outcome in test [5], in test [6], in test [7] and in test [8] was inactive.
As to `Cc1cccc2[nH]c(-c3cccc(-c4cccc(NC(=O)c5ccc(C(N)=O)cc5)c4)c3)nc12`, the growth inhibition in test [1] was 34%; in test [4] it was 101% (active). Moreover, the inhibition in test [2] was 25%; in test [3], 0%. Further, the result in test [5], in test [6], in test [7] and in test [8] was inactive.
Regarding `COc1cccc(C2CCN(CCCCNC(=O)c3ccc(NC(=O)c4ccc(Cl)cc4)cc3)CC2)c1`, the growth inhibition in test [1] is 40%; in test [4], 99% (active). For the same compound, the inhibition in test [2] was 18%; in test [3], -5%. For the same compound, the outcome in test [5], in test [6], in test [7] and in test [8] was inactive.

For the origin of these results see PubChem BioAssay.
